{
  "source": "PubChem BioAssay",
  "note": "Activity calls are given as the source filed them. No rule for the calls is given here.",
  "data": [
    {"biological_target": "Pantothenate synthetase (Mycobacterium tuberculosis (strain ATCC 25618 / H37Rv)) (UniProt P9WIL5)", "sequence (P9WIL5 whole entry, looked up)": "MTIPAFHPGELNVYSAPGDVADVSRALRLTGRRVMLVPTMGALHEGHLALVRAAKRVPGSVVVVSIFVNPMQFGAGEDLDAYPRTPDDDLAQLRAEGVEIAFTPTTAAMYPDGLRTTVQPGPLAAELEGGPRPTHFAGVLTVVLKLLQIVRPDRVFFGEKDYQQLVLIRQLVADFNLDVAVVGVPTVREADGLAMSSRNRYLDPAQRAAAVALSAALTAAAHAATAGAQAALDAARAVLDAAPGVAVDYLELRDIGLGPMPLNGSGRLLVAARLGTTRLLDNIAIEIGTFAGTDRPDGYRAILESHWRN", "assay": "Recombinant Mtb pantothenate synthetase (PanC) inhibitors, coupled enzyme, confirmatory (AID 375);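 also: 0% = full reaction with vehicle and 100% = no enzyme background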", "conditions": "coupled enzyme assay; at 10 µM, stronger effect = higher value", "values": [
      {"smiles": "CC1CCN(c2oc(-c3cccc4ccccc34)nc2C#N)CC1", "inhibition": "0% (inactive)"},
      {"smiles": "CCOCCOc1nc2c(c(=O)n(C)c(=O)n2C)n1Cc1ccc(C)cc1", "inhibition": "0% (inactive)"},
      {"smiles": "O=C(C1CCCN(S(=O)(=O)c2cccnc2)C1)N1CCn2c1nc1ccccc12", "note": "(centres undefined)", "inhibition": "0% (inactive)"},
      {"smiles": "O=C(COc1ccccc1)N1CCN(C(=O)c2cccc(F)c2)CC1", "inhibition": "1% (inactive)"}
    ]}
  ]
}
